Measured values published in PubChem BioAssay AID1214 (Sanford-Burnham Center for Chemical Genomics, 2008).
Out of some 190,000 compounds screened, about 10 (0.005%) were called active.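 Rule for the calls: active = activation factor of 2 or more at 20 µM, relative to plate controls; inactive = the rest.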 These entries were drawn from the full list.

Target: Mannose-6-phosphate isomerase (Homo sapiens) (UniProt P34949)
Assay: MPI enzyme activity enhancement – biochemical, fluorescence intensity, near-Km mannose 6-phosphate, primary screen (AID 1214)
Details: purified human PMI, coupled resazurin fluorescence, 20 min; at 20 µM; stronger effect = higher value; 1 = vehicle control, 0 substrate-free wells

Mannose-6-phosphate isomerase (Homo sapiens), sequence (P34949 whole entry, looked up): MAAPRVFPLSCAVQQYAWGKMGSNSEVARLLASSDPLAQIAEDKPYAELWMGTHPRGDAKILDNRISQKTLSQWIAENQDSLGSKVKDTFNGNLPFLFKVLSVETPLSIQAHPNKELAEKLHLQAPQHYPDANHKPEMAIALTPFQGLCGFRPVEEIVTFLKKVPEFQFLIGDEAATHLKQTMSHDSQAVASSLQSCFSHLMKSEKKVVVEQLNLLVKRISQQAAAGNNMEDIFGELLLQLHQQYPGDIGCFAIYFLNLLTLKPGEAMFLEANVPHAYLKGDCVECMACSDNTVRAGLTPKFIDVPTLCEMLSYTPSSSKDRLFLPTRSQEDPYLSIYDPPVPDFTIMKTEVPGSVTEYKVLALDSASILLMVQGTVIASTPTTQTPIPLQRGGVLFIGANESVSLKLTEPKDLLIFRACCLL

Activation factor, inactive:
CCOC(=O)c1c(C)[nH]c(C2=NNC(=NC(C)COC)SC2)c1C (stereo not given) 1.3, Cc1cc(-c2n[nH]c(=S)n2-c2ccc(C)c(C)c2)no1 1, CCC(=O)Nc1c(C)n[nH]c1C 0.9, Cc1ccc(OCc2n[nH]c(=S)n2-c2ccc(C)cc2)cc1 0.8, CNc1nc(Nc2ccc(C)c(Cl)c2)nc(N)c1[N+](=O)[O-] 0.9, O=C(NCCCNc1ccc([N+](=O)[O-])cc1Cl)c1ccccc1F 1.1, COc1ccc(/C=C(\NC(=O)c2ccc(OCC(C)C)cc2)C(=O)OCc2ccco2)cc1 0.9, O=C1CCC/C(=N\NC(=O)NC2CCCCC2)C1 0.8, O=C(CSc1ccccc1)Nc1nnc(/C=C/c2ccccc2)s1 0.9, COC(=O)CNC(=O)c1ccc(OC2CCN(C(=O)C3CC3)CC2)cc1 0.9, COc1cc(/C=C/C(=O)N2c3ccccc3Sc3ccc(C(F)(F)F)cc32)cc(OC)c1OC 0.9, O=C1/C(=C\c2ccccc2Cl)SC(=S)N1CCC(=O)N1CCCc2ccccc21 0.9, CNC(=O)NC(=O)CSc1nnc(-c2ccc(F)cc2)n1CC1CCCO1 (stereo not given) 1, Nc1cc(C(F)(F)F)ccc1N1CCOCC1 1, COc1cc(C2C(N3C(=O)c4ccccc4C3=O)C(=O)N2c2ccc(C)c(C)c2)cc(OC)c1OC (stereo not given) 0.9, OCC(CO)(CO)NCc1ccc(-c2ccccc2)cc1 1, COc1ccc(Cl)cc1-n1c(C)cc(C(=O)OCC(=O)N2CC(=O)Nc3ccccc32)c1C 0.9, COc1cc(/C=N/NC(=O)CCc2n[nH]c(=O)[nH]c2=O)ccc1O 0.9, COc1cccc(CN(C)CC(=O)Nc2ccccc2C(=O)Nc2ccccc2)c1 0.9, COc1ccccc1CNC(=O)COc1ccc(C)nc1[N+](=O)[O-] 1.1, O=C(N/N=C/c1ccc([N+](=O)[O-])o1)c1cn(-c2ccccc2)nc1-c1ccc(F)cc1 1.4, Cc1ccc(C)c(NC(=S)NNC(=S)Nc2ccc(C(C)C)cc2)c1 0.8, N=C1C(=O)OCC1c1ccccc1NC(=O)CN1CCCCC1 (stereo not given) 1.1, C=CCOc1c(Br)cc(/C=N\n2nnnc2N)cc1OC 1.1, O=C(Nc1cccnc1)c1cc2cc(Br)ccc2oc1=O 1, COCC(C)NC(=O)COc1nncc2ccccc12 (stereo not given) 1.2, C=CCN1C2CCCC1CC(NC(=S)Nc1cccc(OC)c1)C2 (stereo not given) 0.9, CCNC(=O)NNC(=O)C1CC(c2cccs2)=NO1 (stereo not given) 1, CCc1cccc(NC(=O)CCC(=O)O)c1 1, NC(=O)COC(=O)c1sc2cc(F)ccc2c1Cl 1.2, CCOC(=O)N1CCN(Cc2nc3ccc([N+](=O)[O-])cc3c(=O)n2-c2cccc(OC)c2)CC1 1, COc1ccccc1CNC(=O)C1Cc2ccccc2C(=O)O1 (stereo not given) 0.9, O=C(/C=C/c1ccccc1)Oc1coc(CSc2ncccn2)cc1=O 1, COc1ccc(Br)cc1CN(C)CC(=O)Nc1cc(Cl)cc(Cl)c1 0.8, Cc1ccc(/C([O-])=C(/C(=S)NCc2ccco2)[n+]2ccccc2)cc1[N+](=O)[O-] 1, CN(C)/C=C(/C(=O)c1ccc(F)cc1)S(=O)(=O)c1ccc(F)cc1 1.2, O=S(=O)(c1ccc2c(c1)OCCO2)N1CCc2ccccc21 0.9, N#C/C(C(=S)Nc1ccccc1)=C1/NN=C(N2CCOCC2)N1c1ccccc1 1, CCN(CC)S(=O)(=O)c1ccc(N2CCOCC2)c(NC(=O)C2COc3ccccc3O2)c1 (stereo not given) 1, COc1ccc(NC(=O)CN(Cc2ccccc2)S(C)(=O)=O)cc1OC 0.9, COc1ccccc1N(CC(=O)Nc1ccc(C(F)(F)F)cc1)S(C)(=O)=O 1, O=C(Cc1cccs1)N(CC1CCCO1)C1(C(=O)NC2CCCCC2)CCCCC1 (stereo not given) 1.1, O=C(OCC1O[C@@H](OC(=O)c2cc(O)c(O)c(O)c2)[C@@H](OC(=O)c2cc(O)c(O)c(O)c2)[C@@H](OC(=O)c2cc(O)c(O)c(O)c2)[C@@H]1OC(=O)c1cc(O)c(O)c(O)c1)c1cc(O)c(O)c(O)c1 (stereo not given in full) 0.4, CC[n+]1c(C)n(-c2ccccc2)c2ccc(NC(C)=O)cc21 0.5, Cc1c(C(=O)Nc2cccc(Cl)c2)cn2c(nc3ccccc32)c1C#N 1.1, O=C(NCC(=O)N(CC1CCCO1)C(C(=O)NC1CCCCC1)c1ccccc1)c1ccco1 (stereo not given) 1.1, CC(C)(C)C1CCC(=NNC(=O)c2cc(-c3ccccc3)n[nH]2)CC1 (stereo not given) 1, O=C(CSc1cccc[n+]1[O-])NCCCc1ccccc1 1, O=c1cc(CO)oc(C(Nc2cccc([N+](=O)[O-])c2)c2ccccn2)c1O (stereo not given) 1, O=S(=O)(ON(c1ccccc1)S(=O)(=O)c1ccccc1)c1ccccc1 1.1, COc1ccc(CCNC(=O)COC(=O)C2CCCCC2)cc1 0.9, NS(=O)(=O)c1ccc(NC(=S)NC(=O)c2cccnc2)cc1 1, CCCCN1C(=O)/C(=C/C=C2/C=Cc3ccccc3N2CC)SC1=S 0.7, CCOC(=O)c1ccccc1NC(=S)N1CCC(C(N)=O)CC1 1, O=C(CN1C(=O)/C(=C\c2ccccc2F)SC1=S)Nc1nc2ccccc2s1 0.8, COC(=O)C(=Nc1ccccc1)/C(C(=O)C(=O)N(C)c1ccccc1)=C(\O)c1ccc(Cl)cc1 1.2, COC(=O)C1=C(N)Oc2c(oc(CO)cc2=O)C1c1c(F)cccc1Cl (stereo not given) 1.1, O=C(CCC1CCCN(C(=O)Cc2ccc(F)cc2)C1)N1CCN(c2ccccn2)CC1 (stereo not given) 1, CCOC(=O)CCCNC(=O)COC(=O)/C=C/c1ccc2c(c1)OCO2 1.1, COc1ccc(CCNC(=O)c2ccc(CS(=O)(=O)c3ccc(Br)cc3)o2)cc1OC 1, CC(C)CCN1CCN(C/C=C/c2ccco2)CC1CCO (stereo not given) 0.8, CCOC(=O)c1ccc(NNC(C)=O)c([N+](=O)[O-])c1 0.9, CC(=O)c1ccc(NC(=S)N(Cc2ccccc2)C(C)C2CC2)cc1 (stereo not given) 0.8, O=C(CN1CCCC1)N1CCN(c2ccccc2)CC1 0.8, O=C(CC1C(=O)NCCN1Cc1ccc(-c2ccccc2)cc1)NCc1ccncc1 (stereo not given) 1, CCOc1ccc(-n2c(SCC(=O)NC3CCS(=O)(=O)C3)nnc2-c2cccnc2)cc1 (stereo not given) 1, O=C(Nc1ccc(N2CCOCC2)cc1)c1ccc2c(c1)OCO2 0.9, CCC1CCCCN1C(=O)CSc1nc(C)cc(C)n1 (stereo not given) 1, CCCOC(=O)c1ccc(N2C(=O)c3ccccc3C2=O)cc1 1, O=C(CSc1ccc([N+](=O)[O-])cn1)Nc1ccc(N2CCOCC2)c(Cl)c1 1, COc1ccc(-c2cc(C(=O)NCCCn3ccnc3)no2)cc1 1, Cc1cccc(C)c1NC(=S)N(Cc1cccnc1)Cc1ccccc1Cl 0.9, COc1ccc(/C=C/CN2CCCC(C(=O)c3cc(F)ccc3F)C2)cc1 (stereo not given) 1, O=c1c2sccc2nc(SCc2cc(=O)n3ccccc3n2)n1-c1ccc(Br)cc1 0.9, O=C1CS(=O)CN1c1ccc(Oc2ccccc2)cc1 (stereo not given) 1, CC(=C/c1ccccc1)/C=N/NC(=O)c1cc(C)oc1C 0.9, CN1C(=O)C(CC(=O)Nc2ccccc2)S/C1=N/c1nccs1 (stereo not given) 1, CC(/C=C/C1(O)C(C)CC(=O)CC1(C)C)OC1OC(CO)C(O)C(O)C1O (stereo not given) 0.9, CCN(C(=O)COC(=O)c1ccc(COc2ccc3c(C)cc(=O)oc3c2)cc1)C1CCS(=O)(=O)C1 (stereo not given) 1, CCOC(=O)c1cc2c(=O)n3ccccc3nc2n(CC(C)C)c1=NC(=O)c1c(-c2c(F)cccc2Cl)noc1C 1, CCOc1ccc2nc(NCCNC(=O)C(C)(C)C)c(C)cc2c1 1, Cc1cccc(N(C(=O)Cc2cccs2)C(C(=O)NCc2ccco2)c2ccncc2)c1 (stereo not given) 0.9, COc1ccc(Cl)cc1NC(=O)NC(C)C(C)(C)C (stereo not given) 0.9, CC(C)CCN1CCN(Cc2cn[nH]c2C2CCCCC2)CC1CCO (stereo not given) 1, Cc1cccc(NC(=O)/C=C/c2ccc3c(c2)OCO3)n1 0.9, CC1=CC(=C(C#N)c2nc3ccccc3s2)C=C(C)N1c1ccc(F)cc1F 0.7, COc1cccc(/C=C/C(=O)Nc2ccc3c(c2)OCCO3)c1 1.1, Cc1c(NC(=S)NCc2ccc(F)cc2)cccc1[N+](=O)[O-] 0.8, Cc1ccc(-c2nn(-c3ccccc3)cc2/C=C/C(=O)Nc2cccc(S(N)(=O)=O)c2)cc1 0.9, COc1ccc(NC(=S)N2CCCC(CO)C2)c(OC)c1 (stereo not given) 1, COC(=O)c1c(C(=O)OC)c(-c2cccc(C)c2)n2c1CS(=O)C2 (stereo not given) 0.9, CCOC(=O)C1(O)CC(C)=NN1C(=O)c1cccc(Br)c1 (stereo not given) 1.1, Cc1ccc(-n2cc(CN(C)Cc3nccn3C)c(-c3cccc(C)c3)n2)cc1 0.8, O=C(CCNC(=O)c1ccc([N+](=O)[O-])cc1)Nc1ccccc1N1CCOCC1 1, CCCC(O)(CCC)C(=O)NN(C(=O)CCl)c1cccc(C)c1 1.1
